The text below walks through data of PubChem BioAssay.

Each structure is given as a SMILES string. Results filed as inconclusive are left out. The source made the active and inactive calls.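 Rule for the calls, unless noted: active = inhibition over a set limit, the all-compound mean plus 3 SD, in both replicate runs; inconclusive = over that limit in just one replicate run; inactive = at or under that limit in both runs.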

Assay [1] is described as follows: reducers of endogenous Her2 protein level, primary screen, SKBR3 breast tumor cells, AlphaScreen, ATP viability (AID 461;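 active = Her2 level under about 52% in both replicate screens, with viability over 70% of control, limit read from the data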;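 for Her2 level: lower value means less Her2 protein in the cells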;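 for viability: percent of carrier control wells set as 100% viability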). The following applies: 18-24 h, measured here: SKBR3 viability, ATP luminescence, at 10 µM.
The target in assay [2] is Receptor tyrosine-protein kinase erbB-2 (Homo sapiens) (UniProt P04626). Described as above. The following applies: 18-24 h, at 10 µM, stronger effect = lower value.
Chain of Receptor tyrosine-protein kinase erbB-2 (Homo sapiens) (P04626 whole entry, looked up): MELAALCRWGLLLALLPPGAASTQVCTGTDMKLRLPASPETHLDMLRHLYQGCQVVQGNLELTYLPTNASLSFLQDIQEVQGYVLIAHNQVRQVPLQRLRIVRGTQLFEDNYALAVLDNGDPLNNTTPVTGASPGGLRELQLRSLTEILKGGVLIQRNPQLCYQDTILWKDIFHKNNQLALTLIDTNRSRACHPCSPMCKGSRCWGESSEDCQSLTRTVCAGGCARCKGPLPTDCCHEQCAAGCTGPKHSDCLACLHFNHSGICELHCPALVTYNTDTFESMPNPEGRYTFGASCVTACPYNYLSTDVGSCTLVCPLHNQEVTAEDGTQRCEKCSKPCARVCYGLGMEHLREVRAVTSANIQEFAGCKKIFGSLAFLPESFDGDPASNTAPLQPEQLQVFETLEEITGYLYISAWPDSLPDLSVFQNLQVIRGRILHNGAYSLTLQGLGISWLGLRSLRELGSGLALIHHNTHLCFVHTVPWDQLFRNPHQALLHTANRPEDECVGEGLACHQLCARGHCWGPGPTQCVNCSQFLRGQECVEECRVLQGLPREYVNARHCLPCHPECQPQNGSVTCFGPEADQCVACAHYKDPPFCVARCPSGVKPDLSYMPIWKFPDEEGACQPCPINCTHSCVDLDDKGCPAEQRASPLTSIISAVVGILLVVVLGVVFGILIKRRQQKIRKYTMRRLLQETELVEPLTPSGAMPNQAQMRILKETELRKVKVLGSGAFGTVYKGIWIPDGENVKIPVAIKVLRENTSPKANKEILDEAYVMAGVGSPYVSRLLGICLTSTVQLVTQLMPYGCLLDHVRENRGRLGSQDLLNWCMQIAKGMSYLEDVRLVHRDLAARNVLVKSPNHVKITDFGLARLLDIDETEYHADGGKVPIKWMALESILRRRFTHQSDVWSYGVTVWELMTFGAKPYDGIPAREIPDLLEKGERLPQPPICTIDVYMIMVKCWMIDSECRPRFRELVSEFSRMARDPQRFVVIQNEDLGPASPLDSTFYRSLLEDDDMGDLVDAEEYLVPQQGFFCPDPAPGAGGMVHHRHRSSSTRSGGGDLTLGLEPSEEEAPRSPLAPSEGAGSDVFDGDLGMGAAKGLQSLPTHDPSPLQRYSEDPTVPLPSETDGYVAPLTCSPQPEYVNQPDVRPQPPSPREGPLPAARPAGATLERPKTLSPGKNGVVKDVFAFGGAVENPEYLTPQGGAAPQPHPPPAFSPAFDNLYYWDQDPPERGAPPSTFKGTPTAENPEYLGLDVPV
The nature of assay [3]: SK-BR-3 cell growth inhibitors, pilot screen, 24 h, human (AID 572;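 active = viability at or below 10% of carrier control in both of two separate runs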;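 note: compound exposure lasted between 18 and 24 h rather than exactly 24 h; 100% = carrier-treated control wells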). As to conditions: SK-BR-3 viability, CellTiter-Glo luminescence, at 10 µM, stronger effect = lower value.
Assay [4] in a line: HUVEC growth inhibition – cell-based, human, primary screen (AID 575;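 active = viability at or below 30% in both replicate assays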;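 note: 100% = median of untreated cell wells with 0.1% DMSO on each plate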). The following applies: HUVEC proliferation, CellTiter-Glo luminescence, 72 h; at 10 µM; stronger effect = lower value.
A short description of assay [5]: growth inhibitors of H69AR lung tumor, primary screen, human, duplicate replicates (AID 580;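 active = viability at or under a set limit in both replicates, limit being median viability minus 3 SD, cut at about 48% in these data, passing the limit was not always enough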;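 note: 100% = mean luminescence of untreated wells and 0% = no signal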). As to conditions: H69AR lung tumor cells viability, ATP luminescence, 72 h; at 10 µM; stronger effect = lower value.
A short description of assay [6]: reversal of MRP1-mediated doxorubicin resistance, pilot screen, H69AR cells, doxorubicin co-treatment (AID 601;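 active = viability loss from added drug above about 55%, and viability with drug at most 40%, in both replicates, limit read from the data, passing the limit was not always enough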). The following applies: CellTiter-Glo, 72 h, at 10 µM; for differential viability (reversal): stronger effect = higher value.
Assay [7] is described as follows: 384-well plate pilot, post-Golgi transport modulator project, inhibition of yeast transport mutant growth (AID 636; in the data active = inhibition above about 31%). As to conditions: absorbance 615 nm, about 18 h, stronger effect = higher value.
A short description of assay [8]: growth suppression of yeast trafficking mutant, preliminary HTS, modulators of trafficking downstream of Golgi apparatus project, 1536-format plate, OD 615 nm (AID 637; in the data active = inhibition above about 30%). The following applies: yeast transport mutant growth, absorbance 615 nm, 18 h; stronger effect = higher value.
A short description of assay [9]: OD615 S. cerevisiae growth inhibition, permissive medium, pilot counter-assay, permissive growth control for S. cerevisiae lifespan shortening project (AID 705;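 active = growth inhibition above 25% in both replicates, a cutoff set 3 SD above the mean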). As to conditions: OD615, 24 h, at 10 µM, stronger effect = higher value.
The nature of assay [10]: Restrictive medium S. cerevisiae growth inhibition, OD615, pilot screen of yeast lifespan reduction project, restrictive growth control (AID 706;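 active = growth inhibition above a set limit, 3 SD over mean compound inhibition, in both replicates, cut at about 43% in these data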;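 note: modified DeaD lifespan yeast strain shifted to restrictive glucose medium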). As to conditions: OD615, 48 h, at 10 µM, stronger effect = higher value.
Assay [11] is described as follows: viability gain of MRP-1-high H69AR cells under doxorubicin, pilot screen, MRP-1 activator project, CellTiter-Glo, duplicate (AID 807;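 active = viability increase at or above a cutoff of the median across tested compounds plus 3 SD, cut at about 8.5% in these data, passing the limit was not always enough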;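 note: compound pretreatment 18-22 h then 72 h combined with doxorubicin; 0% = doxorubicin alone and 100% = vehicle without doxorubicin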). The following applies: H69AR viability with doxorubicin, CellTiter-Glo luminescence; at 10 µM; stronger effect = higher value.
Assay [12] in a line: growth suppression of beta-catenin knockout HCT116, pilot screen, human colon tumor cells (AID 823;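 active = cell viability at or below a set limit in both duplicate runs, the limit being the all-compound median minus 4 SD, cut at about 23% in these data, passing the limit was not always enough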;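 note: 0% = wells killed by 20 µM Hyamine and 100% = untreated DMSO cell wells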). The following applies: CellTiter-Glo, 60 h, at 10 µM, stronger effect = lower value.
A short description of assay [13]: growth suppression of PTEN-deleted HCT116, pilot screen, cell-based, HCT116 clonal line, CellTiter-Glo (AID 824;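 active = viability at or below 27.92% in each of two runs, the all-compound median minus 4 SD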;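 note: 0% = 20 µM Hyamine control and 100% = vehicle cell control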). As to conditions: 60 h, at 10 µM, stronger effect = lower value.
A short description of assay [14]: inhibitors of the yeast RAM network, pilot screen, dse1pr::URA3 reporter, 5-FOA selection (AID 869).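 Note: 0% = DMSO wells with no growth and 100% = 10 µM 1-NA-PP1 with full growth; RAM network block rescues cells from 5-FOA so hits raise OD615 growth.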 As to conditions: S. cerevisiae dse1pr::URA3 5-FOA growth, OD615, 2 d; at 10 µM; stronger effect = higher value; strain carries analog-sensitive mutant Cbk1 kinase.
Assay [15] in a line: RAM signaling pathway blockade in yeast – S. cerevisiae, Pdr1DBD-CYC8 efflux-inhibited sensitized strain, primary screen (AID 1298;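 active = RAM network inhibition above 8.4% in each of two replicates, 3 SD over the compound average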;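 note: 0% = DMSO untreated cells without growth and 100% = 10 µM 1-NA-PP1 full growth; higher means more yeast growth rescued from 5-FOA killing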). The following applies: S. cerevisiae cbk1-as DSE1-URA3 strain, 5-FOA growth OD615, 2 d; at 50 µM; stronger effect = higher value.
[16] abbreviates: H69AR cells + 2 uM doxorubicin, measured here: viability with 2 uM doxorubicin, stronger effect = lower value.
[17] abbreviates: H69AR cells, compound alone cytotoxicity.

`CC1C(=O)C(C)C(c2cccs2)NC1c1cccs1` (stereo not given): the viability in assay [1] was 83%; in assay [3] it was 83% (inactive); in assay [4], 101% (inactive); in [5] it was 104% (inactive); in [6] (setting [16]), 100%; in assay [6] (setting [17]), 104%. Besides, the viability in assay [12] is 87.3% (inactive); in assay [13] it was 91% (inactive). Also, the Her2 level in assay [2] is 100% (inactive). For the same molecule, in assay [6] (H69AR cells + 2 uM doxorubicin), the differential viability (reversal) is 3.58% (inactive). Besides, the inhibition was 1.73% (inactive) in assay [7], 2.42% (inactive) in [8] and 0.78% (inactive) in assay [14]. Further, the growth inhibition in assay [9] is -1.82% (inactive); in assay [10], -0.61% (inactive). In assay [11], the viability increase is 0.03% (inactive). The RAM network inhibition in [15] is 1.45% (inactive).

Turning to `COc1ccc(OC)c(S(=O)(=O)N2CCN(c3c(C)cccc3C)CC2)c1`, the viability was 100% in assay [1]; 100% (inactive) in assay [3]; 79.5% (inactive) in [4]; 86.9% (inactive) in [5]; 83.4% in assay [6] (setting [16]); 86.9% in assay [6] (setting [17]). In addition, the viability in assay [12] is 68% (inactive); in assay [13], 82.5% (inactive). Further, in [2], the Her2 level was 86% (inactive). The differential viability (reversal) in assay [6] (H69AR cells + 2 uM doxorubicin) was 3.56% (inactive). Also, the values for the inhibition in assay [7], in [8] and in assay [14] were -8.53% (inactive), 2.33% (inactive) and 1.79% (inactive), respectively. For the same molecule, the growth inhibition in assay [9] was 0.405% (inactive); in assay [10], 6.42% (inactive). Besides, the viability increase in [11] was -2.38% (inactive). Besides, the RAM network inhibition in [15] was 6.46% (inactive).

`COc1cccc(C2C(C(N)=O)=C(C)Nc3nc(-c4ccccc4Cl)nn32)c1` (stereo not given): the viability in assay [1] was 79.5%; in assay [3] it was 79.5% (inactive); in [4], 69.3% (inactive); in [5], 92.1% (inactive); in assay [6] (setting [16]), 76.4%; in [6] (setting [17]) it was 92.1%. Besides, the viability is 67.2% (inactive) in assay [12] and 72.2% (inactive) in assay [13]. Moreover, the Her2 level in [2] is 92.5% (inactive). In addition, the differential viability (reversal) in assay [6] (H69AR cells + 2 uM doxorubicin) is 15.7% (inactive). The figures for the inhibition in [7], in assay [8] and in assay [14] were -5.33% (inactive), -2.83% (inactive) and -0.135% (inactive), respectively. For the same molecule, the growth inhibition in assay [9] is -0.045% (inactive); in assay [10], -2.87% (inactive). Further, the viability increase in assay [11] is -2.66% (inactive). Also, the RAM network inhibition in assay [15] was 2.34% (inactive).

As for `Cc1ccc(C(=O)CC2(O)C(=O)N(C)c3ccc(Br)cc32)c(C)c1` (stereo not given), the viability is 85% in assay [1]; 85% (inactive) in assay [3]; 77.7% (inactive) in assay [4]; 75% (inactive) in [5]; 91.9% in assay [6] (setting [16]); 75% in assay [6] (setting [17]). Also, the viability in assay [12] is 71.5% (inactive); in [13], 74.7% (inactive). Besides, in assay [2], the Her2 level was 88.5% (inactive). Further, the differential viability (reversal) in [6] (H69AR cells + 2 uM doxorubicin) is -16.9% (inactive). Moreover, the inhibition in [7] is -4.13% (inactive); in assay [8], -0.83% (inactive); in assay [14], 2.44% (inactive). Also, the growth inhibition in assay [9] was 2.26% (inactive); in [10], 9.8% (inactive). Further, the viability increase in [11] was -4.61% (inactive). Moreover, the RAM network inhibition in assay [15] was 4.59% (inactive).

As for `c1ccc2c(c1)Cc1cc(CN3CCOCC3)ccc1-2`, the viability in assay [1] is 85%; in assay [3] it was 85% (inactive); in assay [4] it was 99.7% (inactive); in [5], 89.3% (inactive); in assay [6] (setting [16]) it was 92.1%; in assay [6] (setting [17]), 89.3%. Besides, the viability in [12] was 92.3% (inactive); in [13] it was 97.5% (inactive). Moreover, the Her2 level in [2] was 100% (inactive). Besides, the differential viability (reversal) in assay [6] (H69AR cells + 2 uM doxorubicin) was -2.81% (inactive). For the same molecule, the inhibition in assay [7] is 2.34% (inactive); in assay [8], -1.15% (inactive); in assay [14], 1.01% (inactive). Also, the growth inhibition in assay [9] is -14.7% (inactive); in [10] it was -4.66% (inactive). For the same molecule, the viability increase in assay [11] is 0.12% (inactive). In assay [15], the RAM network inhibition is 0.21% (inactive).

For the molecule `COCCNC(=O)C(C)N(c1ccc(Oc2ccccc2)cc1)S(C)(=O)=O` (stereo not given), the viability was 112% in [1]; 112% (inactive) in assay [3]; 102% (inactive) in [4]; 96.5% (inactive) in assay [5]; 89% in assay [6] (setting [16]); 96.5% in assay [6] (setting [17]). The viability is 90.7% (inactive) in [12] and 91.6% (inactive) in assay [13]. Besides, the Her2 level in assay [2] is 95.5% (inactive). Moreover, the differential viability (reversal) in [6] (H69AR cells + 2 uM doxorubicin) was 7.53% (inactive). Moreover, the inhibition was -0.65% (inactive) in assay [7], 3.44% (inactive) in assay [8] and -0.1% (inactive) in [14]. Also, the growth inhibition in assay [9] was -4.62% (inactive); in assay [10] it was 4.17% (inactive). Moreover, the viability increase in [11] is -0.82% (inactive). The RAM network inhibition in [15] was 3.42% (inactive).

On to `CCOc1cc(C2C3=C(CCCC3=O)N(C)C3=C2C(=O)CCC3)cc(Cl)c1O`, for which the viability is 106% in assay [1]; 106% (inactive) in [3]; 105% (inactive) in [4]; 104% (inactive) in assay [5]; 91.5% in [6] (setting [16]); 104% in assay [6] (setting [17]). For the same molecule, the viability was 96.1% (inactive) in assay [12] and 95.8% (inactive) in [13]. In addition, in [2], the Her2 level was 74.5% (inactive). Further, the differential viability (reversal) in assay [6] (H69AR cells + 2 uM doxorubicin) was 12.8% (inactive). The figures for the inhibition in assay [7], in assay [8] and in assay [14] were -6.35% (inactive), 0.49% (inactive) and 1.12% (inactive), respectively. Further, the growth inhibition in assay [9] is -11.5% (inactive); in [10], -16.7% (inactive). Besides, in assay [11], the viability increase was 2.27% (inactive). Moreover, in [15], the RAM network inhibition is 4.21% (inactive).

As for `CCOC(=O)N1CCC(c2cc(=O)n3[nH]cc(C(=O)OC)c3n2)CC1`, the viability in [1] was 94.5%; in assay [3], 94.5% (inactive); in assay [4], 92.1% (inactive); in [5], 92.2% (inactive); in assay [6] (setting [16]), 82.7%; in [6] (setting [17]) it was 92.2%. In addition, the values for the viability in [12] and in assay [13] were 88.8% (inactive) and 101% (inactive), respectively. For the same molecule, the Her2 level in assay [2] is 101% (inactive). Also, in assay [6] (H69AR cells + 2 uM doxorubicin), the differential viability (reversal) was 9.5% (inactive). The inhibition in [7] is -4% (inactive); in [8], 0.83% (inactive); in assay [14], 0.045% (inactive). Moreover, the growth inhibition in [9] is 2.45% (inactive); in assay [10], 9.29% (inactive). Besides, in assay [11], the viability increase was -0.6% (inactive). Besides, in assay [15], the RAM network inhibition was 0.56% (inactive).

Regarding `Cc1ccc(S(=O)(=O)NCCSc2nnnn2-c2ccc(C(N)=O)cc2)cc1`, the viability is 116% in assay [1]; 116% (inactive) in assay [3]; 126% (inactive) in [4]; 101% (inactive) in [5]; 103% in [6] (setting [16]); 101% in assay [6] (setting [17]). In addition, the viability is 92.1% (inactive) in [12] and 89.8% (inactive) in [13]. Moreover, in assay [2], the Her2 level is 101% (inactive). The differential viability (reversal) in [6] (H69AR cells + 2 uM doxorubicin) is -1.94% (inactive). Also, the figures for the inhibition in assay [7], in [8] and in [14] were 0.53% (inactive), -2.17% (inactive) and -0.71% (inactive), respectively. The growth inhibition is -3.29% (inactive) in assay [9] and -2.84% (inactive) in [10]. Also, in assay [11], the viability increase was -1.69% (inactive). Besides, the RAM network inhibition in assay [15] is 1.74% (inactive).

For the molecule `COc1cccc(-c2cc(C(=O)N3CCCCCC3)no2)c1`, the viability in assay [1] is 98.5%; in [3] it was 98.5% (inactive); in [4] it was 77.4% (inactive); in [5], 85.9% (inactive); in assay [6] (setting [16]) it was 77.7%; in [6] (setting [17]), 85.9%. For the same molecule, the viability is 96.6% (inactive) in assay [12] and 90.9% (inactive) in assay [13]. Moreover, the Her2 level in assay [2] was 94% (inactive). In assay [6] (H69AR cells + 2 uM doxorubicin), the differential viability (reversal) was 8.21% (inactive). For the same molecule, the inhibition was -5.2% (inactive) in assay [7], 2.83% (inactive) in assay [8] and 0.305% (inactive) in assay [14]. In addition, the growth inhibition was -12.5% (inactive) in [9] and -18.2% (inactive) in [10]. For the same molecule, in [11], the viability increase is -0.05% (inactive). Also, the RAM network inhibition in [15] is 0.68% (inactive).
